From PubChem BioAssay (Tox21)
Where “and” joins values, the source holds several entries; their conditions need not be identical. Equal entries are not always repeated. Results filed as inconclusive are left out. A call without a number means that no potency is given here. Calls of active or inactive are those of the source. Unless noted, calls come from the whole dose curve; as a rule, active = well fitted curve in the direction sought with a large enough effect in the repeat runs; inconclusive = weak or mixed curves; inactive = no such curve, though single readings can be large; an effect the other way counts as inactive or inconclusive.

Assays:
[1] = qHTS assay for small molecules that induce genotoxicity in human embryonic kidney cells expressing luciferase-tagged ATAD5 - cell viability (AID 651634; calls by dose curve; note: nearly all actives have a fitted effect of over 25% in size; note: potency is the fitted concentration of half-maximal effect); settings: HEK293T ATAD5-luc cells viability, CellTiter-Fluor, 15.5 h; series mostly up to 83.3 µM
Summary of the method: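 Live-cell protease activity (CellTiter-Fluor, fluorescence) indicates viability. HEK293T cells with luciferase-tagged ATAD5; 15.5 hr compound treatment at 37C.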

[2] = qHTS assay to test for compound auto fluorescence at 590 nm (red) in HepG2 cells (AID 720674); settings: HepG2 autofluorescence, red 540/590 nm, 1 h; series mostly up to 91.3 µM
Summary of the method: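 Seeding: 2,000 HepG2 cells/well, MEM/10% FBS, overnight 37 C. Dosing: compound vs DMSO. Incubation: 1 hr, 37 C, 5% CO2. Read: fluorescence 540 ex/590 em, Rose Bengal sodium as red reference.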

[3] = qHTS assay to test for compound auto fluorescence at 535 nm (green) in HepG2 cells (AID 720675); settings: green autofluorescence 485/535 nm, 1 h; series mostly up to 91.3 µM
[4] = qHTS assay to test for compound auto fluorescence at 460 nm (blue) in HEK293 cells (AID 720678); settings: blue autofluorescence 405/460 nm; series mostly up to 91.3 µM
Summary of the method: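 Triamterene serves as the blue fluorophore standard. Compound signal at 405/460 nm is read in HEK293 wells (2,000 cells, 10% dialyzed FBS) after overnight treatment at 37C.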

[5] = qHTS assay to test for compound auto fluorescence at 590 nm (red) in HEK293 cells (AID 720679); settings: red autofluorescence 540/590 nm; series mostly up to 91.3 µM
Summary of the method: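 We plated HEK293 cells in 10% dialyzed FBS medium, let them adhere for 4-5 hr, then added 23 nL compound. Overnight at 37C and 5% CO2 preceded fluorescence measurement at 540/590nm.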

[6] = qHTS assay to test for compound auto fluorescence at 535 nm (green) in HEK293 cells (AID 720680); settings: green autofluorescence 485/535 nm; series mostly up to 91.3 µM
[7] = qHTS assay to test for compound auto fluorescence at 460 nm (blue) in HEK293 cell free culture (AID 720681); settings: cell-free medium, autofluorescence 405/460 nm (blue); series mostly up to 91.3 µM
Summary of the method: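 Compounds were added to cell-free DMEM with 10% FBS and fluorescence read directly. The blue channel used 405 nm excitation and 460 nm emission, with triamterene as the reference fluorophore.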

[8] = qHTS assay to test for compound auto fluorescence at 535 nm (green) in HEK293 cell free culture (AID 720682); settings: cell-free medium, green autofluorescence 485/535 nm, active compounds read high; series mostly up to 91.3 µM
Summary of the method: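 Intrinsic compound fluorescence is measured in culture medium containing 10% FBS, with excitation at 485 nm and detection at 535 nm, referenced to fluorescein.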

[9] = qHTS assay to test for compound auto fluorescence at 590 nm (red) in HEK293 cell free culture (AID 720683); settings: cell-free medium autofluorescence, Ex540/Em590 red; series mostly up to 91.3 µM
Summary of the method: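 Cell-free wells of DMEM with 10% FBS received compound, and intrinsic fluorescence was read at excitation/emission 540/590 nm. Values expressed as equivalence to Rose Bengal sodium.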

[10] = qHTS assay to test for compound auto fluorescence at 590 nm (red) in HepG2 cell free culture (AID 720684); settings: cell-free medium autofluorescence, red 540/590 nm; series mostly up to 91.3 µM
Summary of the method: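 Compounds are added to culture medium (MEM, 10% FBS) lacking cells, then fluorescence is read at excitation 540 nm, emission 590 nm, with Rose Bengal sodium as the equivalency standard.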

[11] = qHTS assay to test for compound auto fluorescence at 460 nm (blue) in HepG2 cell free culture (AID 720685); settings: Cell-free culture medium, blue autofluorescence 405/460 nm; series mostly up to 91.3 µM
Summary of the method: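 Compound (23 nL) or DMSO pinned into cell-free MEM with 10% FBS; blue fluorescence read at 405/460 nm excitation/emission, expressed as auto-fluorescence equivalency to triamterene.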

[12] = qHTS assay to test for compound auto fluorescence at 535 nm (green) in HepG2 cell free culture (AID 720686); settings: Cell-free medium, green autofluorescence 485/535 nm; series mostly up to 91.3 µM
[13] = qHTS assay to test for compound auto fluorescence at 460 nm (blue) in HepG2 cells (AID 720687); settings: autofluorescence 405/460 nm, 1 h; series mostly up to 91.3 µM
Summary of the method: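 HepG2 cells in MEM with 10% FBS, attached overnight at 37 C, were exposed to compound or DMSO for 1 hr at 37 C, 5% CO2. Blue fluorescence was read at 405/460 nm, with triamterene as reference fluorophore.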

[14] = qHTS assay for small molecule agonists of the p53 signaling pathway - cell viability (AID 651633; calls by dose curve; note: nearly all actives have a fitted effect of over 30% in size; note: potency is the fitted concentration of half-maximal effect); settings: p53RE-bla HCT-116 viability, ATP luminescence, 16 h; series mostly up to 83.3 µM
Summary of the method: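 p53RE-bla cells were treated with compound for 16 hours at 37 C. Cytotoxicity was then measured as CellTiter-Glo luminescence after 30 min at room temperature.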

[15] = qHTS assay for small molecule disruptors of the mitochondrial membrane potential - cell viability (AID 720634; calls by dose curve; note: nearly all actives have a fitted effect of over 20% in size; note: potency is the fitted concentration of half-maximal effect); settings: HepG2 viability, ATP luminescence (CellTiter-Glo), 1 h; series mostly up to 83.2 µM
Summary of the method: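 Human hepatoma HepG2 cells were treated for 1 hr with test chemicals, then given m-MPI dye and CellTiter-Glo. Cell viability reflects luminescence proportional to cellular ATP.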

[16] = qHTS assay for small molecule disruptors of the mitochondrial membrane potential (AID 720635); settings: HepG2 mitochondrial membrane potential, Mito-MPS dye ratio; series mostly up to 83.2 µM; note: potency is the fitted concentration of half-maximal effect
Summary of the method: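 HepG2 cells exposed to compound 1 hr at 37C, then Mito-MPS dye 30 min. Ratio read of aggregate (540/590 nm) versus monomer (490/535 nm) fluorescence.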

[17] = biological target: Glucocorticoid receptor (Homo sapiens) (UniProt P04150); test: qHTS assay to identify small molecule agonists of the glucocorticoid receptor (GR) signaling pathway (AID 720691; active = well fitted activation curve with a large enough effect in the signal ratio in the repeat runs, not every such curve was filed as active; the % refers to the signal ratio); settings: GR-bla HeLa, beta-lactamase reporter ratio, 18 h; series mostly up to 62.4 µM
Summary of the method: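 Beta-lactamase reporter activity, read as fluorescence intensity, was measured in GR-bla HeLa cells exposed to compounds for 18 h at 37 C and then loaded with LiveBLAzer B/G FRET substrate for 2 h at room temperature.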

[18] = qHTS assay for small molecules that induce genotoxicity in human embryonic kidney cells expressing luciferase-tagged ATAD5 (AID 651632); settings: HEK293T ATAD5-luciferase induction, 16 h; series mostly up to 83.3 µM; note: nearly all actives have a fitted effect of over 15% in size
Summary of the method: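 Genotoxicity read-out via ATAD5-luciferase: HEK293T cells, 16 hr compound incubation at 37C, Amplite detection.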

[19] = biological target: Glucocorticoid receptor (Homo sapiens) (UniProt P04150); test: qHTS assay to identify small molecule antagonists of the glucocorticoid receptor (GR) signaling pathway (AID 720692; active = well fitted inhibition curve with a large enough effect in the signal ratio in the repeat runs, not every such curve was filed as active; the % refers to the signal ratio; note: potency is the fitted concentration of half-maximal effect); settings: GR-bla HeLa, beta-lactamase FRET ratio, dexamethasone-stimulated, 18 h; series mostly up to 58.5 µM
Summary of the method: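 Fluorescence from cleaved LiveBLAzer B/G FRET substrate reports GRE-driven beta-lactamase in HeLa cells; compounds are tested against 5 nM dexamethasone (final) over 18 h at 37 C, substrate incubation 2 h at room temperature.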

Chain of Glucocorticoid receptor (Homo sapiens) (P04150 whole entry, looked up): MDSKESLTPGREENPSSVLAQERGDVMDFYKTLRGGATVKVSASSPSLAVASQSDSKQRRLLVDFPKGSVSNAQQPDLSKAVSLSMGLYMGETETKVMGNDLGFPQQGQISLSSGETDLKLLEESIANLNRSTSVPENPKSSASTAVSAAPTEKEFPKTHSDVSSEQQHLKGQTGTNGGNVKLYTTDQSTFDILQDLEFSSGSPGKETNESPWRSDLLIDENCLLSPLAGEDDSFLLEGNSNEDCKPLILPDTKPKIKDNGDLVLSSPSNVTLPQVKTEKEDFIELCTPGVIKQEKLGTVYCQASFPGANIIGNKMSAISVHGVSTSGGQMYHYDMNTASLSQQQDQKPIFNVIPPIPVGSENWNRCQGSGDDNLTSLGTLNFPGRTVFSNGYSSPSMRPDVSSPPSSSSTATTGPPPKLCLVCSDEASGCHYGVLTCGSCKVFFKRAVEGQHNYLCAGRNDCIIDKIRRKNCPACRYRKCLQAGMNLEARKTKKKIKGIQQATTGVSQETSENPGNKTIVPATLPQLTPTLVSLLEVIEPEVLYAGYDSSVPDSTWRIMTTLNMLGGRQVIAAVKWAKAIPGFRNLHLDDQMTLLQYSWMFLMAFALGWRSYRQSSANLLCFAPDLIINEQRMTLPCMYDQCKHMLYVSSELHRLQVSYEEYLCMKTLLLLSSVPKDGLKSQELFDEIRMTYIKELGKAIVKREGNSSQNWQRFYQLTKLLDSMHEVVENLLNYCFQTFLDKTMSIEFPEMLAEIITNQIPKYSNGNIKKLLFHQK

Row | SMILES | Potency [1] | outcome [2] | outcome [3] | Potency [4] | outcome [5] | outcome [6] | Potency [7] | outcome [8] | outcome [9] | outcome [10] | Potency [11] | outcome [12] | Potency [13] | Potency [14] | Potency [15] | Potency [16] | Potency [17] | Potency [18] | Potency [19]
1 | [Cd+2].[Cl-].[Cl-] | 1.95 µM (active) and 1.22 µM (active) | inactive | inactive | inactive | inactive | inactive | inactive | inactive | inactive | inactive | inactive | inactive | inactive |  |  |  |  |  | 
2 | [Hg+2].[I-].[I-] |  | inactive | inactive | inactive | inactive | inactive | inactive | inactive | inactive | inactive | inactive | inactive | inactive | 61.1 µM (active) | 48.6 µM (active) | 17.2 µM (active) |  |  | 
3 | CCCSP(=O)(OCC)SCCC | inactive | inactive | inactive | inactive | inactive | inactive | inactive | inactive |  | inactive | inactive | inactive | inactive |  | inactive |  | inactive |  | 
4 | CN(C)S(=O)(=O)N(SC(F)(Cl)Cl)c1ccccc1 |  | inactive | inactive | inactive | inactive | inactive | inactive | inactive | inactive | inactive | inactive | inactive | inactive |  | 61.1 µM (active) | 4.86 µM (active) |  | inactive | 
5 | N#CCCC(Br)(C#N)CBr (configuration not stated) |  | inactive | inactive | inactive | inactive | inactive | inactive | inactive | inactive | inactive | inactive | inactive | inactive | inactive |  | 61.1 µM (active) | inactive |  | 
6 | O=C/C(Cl)=C(/Cl)C(=O)O | inactive | inactive | inactive | inactive | inactive | inactive | inactive | inactive | inactive | inactive | inactive | inactive | inactive | inactive | 61.1 µM (active) | 24.3 µM (active) and 38.6 µM (active) |  |  | 48.9 µM (active) and 49 µM (active)
7 | CC(=O)[O-].CC(=O)[O-].[Hg+2] |  | inactive | inactive | inactive | inactive | inactive | inactive | inactive | inactive | inactive | inactive | inactive | inactive | 1.93 µM (active) |  |  |  |  | 
8 | CCCCCCCCc1ccc(O)cc1 | inactive | inactive | inactive | inactive | inactive | inactive | inactive | inactive |  | inactive | inactive | inactive | inactive | 12.3 µM (active) | 15.4 µM (active) | 4.89 µM (active) | inactive |  | 
9 | CCOP(=O)(NC(C)C)Oc1ccc(SC)c(C)c1 (configuration not stated) |  | inactive | inactive | inactive | inactive | inactive | inactive | inactive | inactive | inactive | inactive | inactive | inactive |  |  |  | inactive |  | 
10 | C[C@@H]1CC[C@@]2(OC1)O[C@H]1[C@@H](O)[C@H]3[C@@H]4CC[C@H]5C[C@@H](O[C@@H]6O[C@H](CO)[C@H](O[C@@H]7O[C@H](CO)[C@@H](O)[C@H](O[C@@H]8OC[C@@H](O)[C@H](O)[C@H]8O)[C@H]7O[C@@H]7O[C@H](CO)[C@@H](O)[C@H](O[C@@H]8O[C@H](CO)[C@@H](O)[C@H](O)[C@H]8O)[C@H]7O)[C@H](O)[C@H]6O)[C@H](O)C[C@]5(C)[C@H]4CC[C@]3(C)[C@H]1[C@@H]2C | 64.9 µM (active) | inactive | inactive | inactive | inactive | inactive | inactive | inactive | inactive | inactive | inactive | inactive | inactive | 23 µM (active) | 18.3 µM (active) | 4.59 µM (active) |  |  | 
11 | CCCCN(CCCC)C(=S)[S-].CCCCN(CCCC)C(=S)[S-].[Zn+2] |  | inactive | inactive | inactive | inactive | inactive | inactive | inactive | inactive | inactive | inactive | inactive | inactive | 9.44 µM (active) and 61.1 µM (active) | inactive | 27.3 µM (active) |  |  | 
